# In the supplement of paper PMC3334620:
# In all, about 33,000 sequences were measured (“E-score (-0.5 to 0.5)”: median about -0.04, highest 2% from about 0.36 on). The full list was thinned out, with the highest values kept by preference.
# Biological target: T1, Hmlalpha2 (UniProt P0CY09)
# T1 sequence: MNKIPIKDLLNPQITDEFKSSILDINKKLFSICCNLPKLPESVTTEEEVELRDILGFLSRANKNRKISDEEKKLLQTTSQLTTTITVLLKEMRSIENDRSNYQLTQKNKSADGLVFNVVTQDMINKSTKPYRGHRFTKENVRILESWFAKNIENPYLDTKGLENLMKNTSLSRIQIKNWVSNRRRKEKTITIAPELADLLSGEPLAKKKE
# Assay: PBM E-score (8-mer binding enrichment) (E-score (-0.5 to 0.5)); higher = stronger / more preferred TF binding
# Conditions: protein concentration: 200 nM; construct: GST-full length
# Method: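 Universal 'all 10-mer' protein binding microarrays (Agilent AMADID 015681) probed with GST-tagged S. cerevisiae TFs (full-length or DBD) made by in vitro transcription/translation (PURExpress), about 100-200 nM. Bound TF was detected with fluorescent anti-GST. Each ungapped 8-mer (which stands for itself and its reverse complement) is scored by the PBM enrichment score (E-score), a modified Wilcoxon-Mann-Whitney statistic from -0.5 to +0.5, computed with the Universal PBM Analysis Suite. Scale: above 0.35 generally sequence-specific binding.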
row,Sequence,PBM E-score
1,CTGATACC,-0.15
2,GTGTACAC,0.415
3,AATGTAGA,0.301
4,ACACATAT,0.317
5,AAACGTGA,0.168
6,TGATGTAA,0.389
7,ATACACTA,0.149
8,ATACACAT,0.399
9,ACACGCAA,0.35
10,ACAAGCCT,0.227
11,AGGTACAT,0.288
12,ATGTTACG,0.351
13,CACACGTA,0.271
14,CAGGAGCC,-0.225
15,CCCATGTC,0.161
16,CTATGTTC,0.252
17,GCGTTAAC,0.379
18,AAATGTAC,0.236
19,CCTTTACC,-0.204
20,AACGCATG,0.248
21,CGTGTAGC,0.344
22,AATTACAA,0.436
23,ACCAAAGG,-0.219
24,ACATGGTC,0.308
25,CCGTGTCC,0.0408
26,GCATTAGA,0.0569

row,Sequence,PBM E-score
1,ACAACACG,0.417
2,CGACATGC,0.311
3,CATGTTTC,0.333
4,AGTGTTAG,0.0767
5,AGCCTAAG,-0.223
6,CCATACAC,0.145
7,GCTGCTTA,-0.0322
8,AAATTTAT,0.201
9,GTGTCAAC,0.305
10,ACTGCAGG,-0.11
11,AATCAACA,0.37
12,ATGCTGGC,0.0473
13,CGATGTAC,0.221
14,CGTAATTC,0.321
15,ACATGACC,0.38
16,ACATGCTC,0.388
17,GGTTTAGA,-0.168
18,GGATGGAA,-0.175
19,GGTAATAC,0.173
20,AAGTACAT,0.383
21,CCGTGTTC,0.328
22,AAATTACA,0.424
23,CTGCCTGC,-0.252
24,CACACACG,0.279
25,TAACTCGA,0.277
26,GTACAGAC,0.17

row,Sequence,PBM E-score
1,GTGTTGTA,0.382
2,CTTGCTTC,0.0506
3,ACATGGTG,0.414
4,CTCAGTAA,-0.0267
5,TACGCTGA,0.122
6,ACAATTTA,0.173
7,ACGCGTTA,0.342
8,CTCAGAAG,-0.215
9,ACACGATC,0.426
10,ATAATACA,0.38
11,ATACACTC,0.185
12,GCTGTGAA,0.0585
13,CAAGGGTC,-0.199
14,GATTACAC,0.483
15,GTGTACAA,0.439
16,ATTAGTAA,0.206
17,GGTCCCTA,-0.0695
18,GGGTATCA,-0.118
19,AAACGACA,0.235
20,ACTTGTAA,0.381
21,TAACACAA,0.43
22,GTCGTGCA,0.0844
23,CCTGTTAC,0.176
24,CTGTTTTA,0.0458
25,CGCGTAAG,0.369
26,ACAAGTAC,0.165

row,Sequence,PBM E-score
1,GGTGTTTA,0.112
2,ATCTTGTA,0.383
3,GGGTAATA,0.193
4,AGAATACG,0.192
5,AACTACGT,0.186
6,ACACGTGT,0.432
7,ACTTACAA,0.29
8,TGTGGGAA,0.00853
9,CGTGTTGC,0.301
10,CTGAATTC,0.0173
11,AAGGAGCT,-0.163
12,CCGTAATA,0.159
13,TACAGGTA,0.135
14,AGTGTAAT,0.357
15,GGAATCTA,-0.132
16,GTTTTGAA,0.315
17,GTCTCCAC,-0.178
18,GATGTACA,0.379
19,GCGCGAAA,0.189
20,TCTTAAAA,-0.0174
21,CATGAGTC,0.175
22,AAGGATCT,-0.17
23,CCTGTAAC,0.093
24,CTTTACCA,0.0599
25,ATTATGTG,0.17
26,AGTGTTCG,0.089

row,Sequence,PBM E-score
1,CCTTACAC,0.334
2,GATTACCA,0.087
3,ATTAACAG,0.261
4,ACACACAG,0.364
5,CTTACAAC,0.301
6,AGACACGG,0.228
7,AGCAATGG,-0.0784
8,CCTGAATC,-0.0621
9,ACACATAG,0.282
10,AGCGCGTA,0.388
11,TCCCTGAA,-0.0392
12,ACGCTACG,0.0651
13,GATAACAC,0.39
14,CGATCTCA,-0.0804
15,AGGTGTAA,0.317
16,ACATAACG,0.368
17,GCTATTCA,0.0214
18,AGCAAGTC,-0.0673
19,GCTATGTA,0.426
20,GACTTGGC,-0.347
21,ACACGGTA,0.366
22,CACACATA,0.214
23,AAAGCGAA,-0.132
24,CCATTACC,-0.0103
25,GGTTTAAC,0.279
26,GGTATTAA,0.083

row,Sequence,PBM E-score
1,CCAGGTAC,-0.122
2,GACCTTGC,-0.356
3,CCAATACA,0.313
4,GTATTATA,0.318
5,ATTGTAAA,0.374
6,ATGTAGAA,0.43
7,GTCCCTTA,-0.127
8,GCATTACA,0.428
9,ACGATGTA,0.376
10,CCCTATCG,-0.272
11,AATCGTGT,0.406
12,AACACATG,0.363
13,AGCAACAC,0.26
14,ACATACAC,0.404
15,ATGAAGAC,0.028
16,AACACGGG,0.387
17,AGTGTCAA,0.134
18,AGGTATTC,0.139
19,CCACGGTC,-0.326
20,AGACATGA,0.275
21,CTACACAG,0.421
22,ATTAACTC,0.216
23,ATGCCTAC,-0.224
24,TACGCGCA,0.252
25,AGATGTAT,0.251
26,AATTACGA,0.338

row,Sequence,PBM E-score
1,CCCCCGTA,-0.247
2,GGCCGACA,-0.247
3,ACACGCAT,0.388
4,GAGCTATA,-0.0673
5,AGGGTGAC,-0.182
6,CACATGCG,0.141
7,ATGTCGGA,0.0661
8,GAGGTAAA,0.228
9,GTGTAGAA,0.445
10,GTGTCAAA,0.382
11,CACATGCC,0.209
12,AATCTACT,0.098
13,ACGGTGTA,0.205
14,CTTCTAGC,-0.197
15,CGGTGTTA,0.253
16,ATTTTTAC,0.368
17,TGAATACA,0.397
18,GCGTGTAC,0.427
19,AACACGTA,0.41
20,ACACGCTC,0.399
21,AATATGTC,0.167
22,ACGTAGAT,0.267
23,GCATGTGA,0.263
24,ACACCCAG,0.0143
25,TAATATTA,0.379
26,AGGTGTAG,0.0925

row,Sequence,PBM E-score
1,GAATACCC,-0.19
2,ACTGTTCG,0.0673
3,AACATAGA,0.284
4,ATAACACG,0.461
5,AATCCGTG,-0.129
6,GCTAGCGA,-0.117
7,CGGGTCCA,-0.262
8,AGAGTGCA,-0.0981
9,TACTTACA,0.379
10,AACTACAG,0.0948
11,CAAAGGTC,-0.233
12,AACTCTTG,-0.084
13,CCCGTGTC,0.168
14,ACACATGT,0.394
15,CTCCTATC,-0.139
16,CGTAAGTC,0.0646
17,AATGTACA,0.366
18,ATGTAAAA,0.474
19,CCCCGTCC,-0.382
20,AATGTTGA,0.256
21,ACCACGGG,-0.213
22,TAACACTA,0.316
23,TCAGAACA,0.196
24,GCCTGTCA,-0.0584
25,AAGTAGTC,0.0858
26,ACATACAT,0.421

row,Sequence,PBM E-score
1,CACCGGGC,-0.256
2,ACTCTATC,-0.0301
3,CATACATC,0.253
4,CTCATGTC,0.295
5,AGCTTGTA,0.379
6,CATTACAG,0.326
7,CACCTTCC,-0.11
8,ATGTACGA,0.281
9,CTATTAGA,-0.0387
10,GCATGACC,-0.191
11,GTACACAA,0.373
12,CATGTACA,0.458
13,CGGTGGAC,-0.136
14,GCAACACA,0.167
15,CCTACACC,-0.00672
16,ATTGGTAG,0.0446
17,AGCTCTTC,-0.21
18,ACACGAGG,0.292
19,CGGTAAAG,0.00317
